Assay outcomes: PubChem BioAssay, Sanford-Burnham Center for Chemical Genomics
TRAIL sens C8: caspase-8 TRAIL sensitization. AID 624354. 360,000 compounds, 1% hits. inhibition (viability loss, TRAIL sensitization), % at 10 µM. NB7+C8 cells + TRAIL, ATPlite viability luminescence;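 active means compounds causing at least 50% loss of cell viability in the single-dose screen, relative to plate controls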
SENP7 block: blocks the human protease SENP7; Q9BQF6; recombinant SENP7, Z-RLRGG-aminoluciferin luminescence, 40 min; inhibition, % at 5 µM; 330,000 compounds, 1.5% hits; AID 434973;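 active means inhibition above about 50% at the single test dose, limit read from the data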;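 further: plate controls were DMSO with enzyme for no effect and no enzyme buffer wells for full effect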
Target sequence (Q9BQF6 706-1050 limits assumed): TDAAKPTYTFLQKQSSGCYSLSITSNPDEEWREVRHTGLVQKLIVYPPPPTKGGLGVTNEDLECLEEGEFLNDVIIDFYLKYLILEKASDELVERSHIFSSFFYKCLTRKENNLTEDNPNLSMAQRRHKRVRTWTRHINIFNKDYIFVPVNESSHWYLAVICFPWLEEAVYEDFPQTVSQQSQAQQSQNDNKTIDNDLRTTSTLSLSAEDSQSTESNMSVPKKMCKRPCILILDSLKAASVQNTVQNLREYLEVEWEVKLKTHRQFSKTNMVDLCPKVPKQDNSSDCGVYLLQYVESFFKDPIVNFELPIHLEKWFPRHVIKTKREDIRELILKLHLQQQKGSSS
SENP8 block-1: inhibitors of human SENP8 protease; Q96LD8; purified SENP8, Z-RLRGG-aminoluciferin cleavage, luminescence; inhibition, % at 10 µM; 330,000 compounds, 1.2% hits; in the data active means inhibition above about 50%
Target sequence (Q96LD8 whole entry, looked up): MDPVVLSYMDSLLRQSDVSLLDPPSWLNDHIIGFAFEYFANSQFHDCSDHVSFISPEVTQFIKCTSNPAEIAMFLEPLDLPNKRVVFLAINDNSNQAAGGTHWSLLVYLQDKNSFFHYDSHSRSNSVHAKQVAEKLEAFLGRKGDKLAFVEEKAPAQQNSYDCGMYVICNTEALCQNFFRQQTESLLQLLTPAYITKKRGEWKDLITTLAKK
SENP6 block: SENP6 protease inhibition. Q9GZR1. Recombinant SENP6 catalytic domain, aminoluciferin luminescence. inhibition, % at 10 µM. 330,000 compounds, 1.8% hits;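 active means inhibition above about 50% at the single tested dose, limit read from the data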;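 further: plate controls were DMSO wells with enzyme for no effect and DMSO wells lacking enzyme for full effect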
SENP8 block-2: blocks human SENP8 cleavage of Nedd8 substrate. recombinant SENP8, Nedd8 substrate fluorescence. Q96LD8. 360,000 compounds, 0.64% hits. inhibition, % at 20 µM; in the data active means inhibition mostly above about 40%, no sharp cut-off; inactive means mostly below about 27%
PPC-1+TRAIL kill: PPC-1 cancer cell killing with TRAIL present | 220,000 compounds, 0.41% hits | PPC-1 cells + TRAIL, ATPLite viability luminescence | cell killing (% activity), % at 4 µM or 5 µM;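 active means cell killing above 50% in the first pass at 4 µM, then a duplicate retest at 5 µM averaging 50% or more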;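 further: plate controls were cells with TRAIL plus DMSO for no effect and medium-only wells lacking cells for full effect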
SENP8 conf: human SENP8 inhibition, confirmed. shares compounds with SENP7 block. inhibition, % at 12.5 µM. 6,200 compounds, 40% hits. Recombinant SENP8, Z-RLRGG-aminoluciferin luminescence, 60 min;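 active means mean inhibition across replicates above about 50%, limit read from the data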
SENP6 conf: human SENP6 inhibition, confirmed. recombinant SENP6, Z-RLRGG-aminoluciferin luminescence. 6,200 compounds, 58% hits. inhibition, % at 12.5 µM. shares compounds with SENP7 block
SENP7 conf: confirmation of human SENP7 protease inhibitors; recombinant SENP7, Z-RLRGG-aminoluciferin luminescence, 40 min; AID 488917; inhibition, % at 12.5 µM; 6,200 compounds, 69% hits; shares compounds with SENP7 block
Casp3 SENP sel: caspase-3 inhibition (SENP selectivity assay) | shares compounds with SENP7 block | purified caspase-3, Z-DEVD-aminoluciferin luminescence, 60 min | inhibition, % at 12.5 µM | 6,200 compounds, 60% hits;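 active means mean inhibition above about 50%, limit read from the data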;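 further: plate controls were enzyme with DMSO for no effect and wells without caspase-3 for full effect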
SENP luc ctr: interferes with luciferase luminescence in SENP counter-screen | shares compounds with SENP7 block | Pre-incubated SENP8/Z-RLRGG-aminoluciferin, luciferase luminescence interference | inhibition, % at 12.5 µM | 6,200 compounds, 39% hits | AID 488919;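 active means mean inhibition above about 50% when retested at one dose, limit read from the data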;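 further: plate controls were DMSO wells with completed reaction for no effect and substrate without enzyme for full effect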
An asterisk follows results filed as active; · = no result shown. In the library only some 3% were active in any assay of this set; here they are far more common.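 How the source made its calls, unless noted: active means mean inhibition above about 50% in the one-dose retest (limit read from the data); inactive means the rest.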

SMILES | TRAIL sens C8 | SENP7 block | SENP8 block-1 | SENP6 block | SENP8 block-2 | PPC-1+TRAIL kill | SENP8 conf | SENP6 conf | SENP7 conf | Casp3 SENP sel | SENP luc ctr
CCc1ccc2cccc3c2c1N=CN3C | -5 | 27 | 41 | 57* | 84* | · | 15 | 21 | 15 | 3 | 3
Cn1c(C(=O)Nc2ccccc2)cc2sccc21 | 2 | 38 | 17 | 53* | 9 | 18 | 34 | 33 | 68* | 36 | 54*
Cc1ccc(S(=O)(=O)Nc2cccc3ncccc23)cc1 | -10 | -7 | -1 | 15 | -2 | 12 | · | · | · | · | ·
OCCC1CN(Cc2cccn2-c2ncccn2)CCN1C1CCCC1 (stereo not given) | -5 | -2 | -4 | -11 | -4 | 9 | · | · | · | · | ·
COc1ccc(/C(N)=N/OC(=O)c2ccc3c(c2)OCO3)cc1 | 12 | 68* | 28 | 50 | 16 | 20 | 9 | 25 | 31 | 30 | 4
CCOc1cc(CNc2ccc3cn[nH]c3c2)ccc1OC | -14 | 59* | 53* | 68* | -213 | 0 | 10 | 41 | 5 | 0 | -4
COc1ccc(CCN2CC(C(=O)OCC(=O)NC(C)c3cccc(Cl)c3)CC2=O)cc1OC (stereo not given) | -19 | -5 | -10 | -7 | 16 | · | · | · | · | · | ·
S=C(Nc1cccnc1)Nc1cccc2cnccc12 | -5 | 85* | 92* | 95* | -55 | 38 | 20 | 48 | 28 | 4 | -1
O=C(Nc1ccc2ccccc2c1)c1onc2c1CCCC2 | 26 | 52* | 65* | 80* | 1 | -12 | 39 | 82* | 93* | 60* | 44
O=C(Nc1ccc2ccccc2n1)C1CCCCC1 | 4 | 74* | 48 | 60* | 14 | 19 | 61* | 58* | 88* | 74* | 68*
CCOC(=O)c1ccc(Nc2cnc3ccccc3n2)cc1 | -17 | 56* | -14 | 18 | -332 | 24 | 7 | 20 | 63* | 11 | 8
O=C(OCC1COc2ccccc2O1)c1c(F)cccc1F (stereo not given) | 26 | 83* | -7 | -2 | 10 | -13 | 2 | 2 | 1 | 0 | 10
O=C(Nc1ccc2c(c1)OCO2)c1cnc(Cl)c(Cl)c1 | 21 | 61* | 45 | 59* | 8 | · | 4 | 52* | 85* | 69* | 10
O=C(NCc1cccc(C(F)(F)F)c1)c1ccc2sc(C3=C[C@@H](O)[C@@H](O)[C@@H](CO)O3)nc2c1 | -10 | · | · | · | -30 | · | · | · | · | · | ·
CC1=C(C)CC(C(=O)NCCc2ccc(F)cc2)C(C(=O)O)C1 (stereo not given) | -14 | 2 | 6 | 0 | 16 | · | · | · | · | · | ·
CC1(C(=O)NS(=O)(=O)c2cccc(C#N)c2)CCN1C(=O)C/C=C/c1ccccc1 (stereo not given) | -7 | · | · | · | 6 | · | · | · | · | · | ·
CCOC(=O)C1CCCC12Nc1cccc3cccc(c13)N2 (stereo not given) | -3 | · | · | · | -7 | · | · | · | · | · | ·
COc1ccc(C)cc1NC(=O)n1ncc2cc(Cl)ccc21 | 14 | 3 | -1 | -2 | 6 | · | · | · | · | · | ·
O=C(CCCN1C(=O)/C(=C/c2cccc(Br)c2)SC1=S)N1CCOCC1 | 24 | 10 | 27 | 64* | 9 | · | 33 | 58* | 65* | 11 | 26
COc1ccc(CN2CCN(C(=O)CCC(=O)c3ccc(C)s3)CC2)cc1OC | -9 | 1 | -5 | -13 | -28 | · | · | · | · | · | ·
CCCn1c(/N=C/c2c[nH]c3ccccc23)nc2ccccc21 | 3 | 12 | 3 | 8 | -7 | -13 | · | · | · | · | ·
C[C@@H](c1ncncc1F)[C@](O)(Cn1cncn1)c1ccc(F)cc1F | · | · | · | · | · | 2 | · | · | · | · | ·
COc1ccc(C(=O)Nc2nc3c(s2)Cc2cc(OC)ccc2-3)cc1 | 8 | 93* | 90* | 82* | -59 | 10 | 29 | 68* | 50* | 19 | 4
COc1ccc([C@H]2CC(=O)C=C(c3ccc(C)c([N+](=O)[O-])c3)C2)cc1 | -2 | -6 | -8 | -8 | 28 | · | · | · | · | · | ·
O=C(CCN1C(=O)c2ccccc2S1(=O)=O)Nc1ccc2c(c1)OCCO2 | 2 | -8 | -16 | -18 | 4 | 10 | · | · | · | · | ·
SMILES | TRAIL sens C8 | SENP7 block | SENP8 block-1 | SENP6 block | SENP8 block-2 | PPC-1+TRAIL kill | SENP8 conf | SENP6 conf | SENP7 conf | Casp3 SENP sel | SENP luc ctr
Cc1cccn2c(=O)c3cc(C(=O)NCCC4=CCCCC4)n(C)c3nc12 | 16 | -1 | 3 | -12 | -375 | · | · | · | · | · | ·
CCOc1cc(/C=N/Nc2nc(-c3cccc(S(=O)(=O)N4CCCC4)c3)cs2)ccc1O | 26 | -2 | -6 | -12 | -146 | 16 | · | · | · | · | ·
O=C(CN1C(=O)NC2(CCCC2)C1=O)NNC(=O)c1ccccc1 | 2 | -5 | -1 | 2 | 8 | · | · | · | · | · | ·
Cc1csc(NC(=O)C2CCN(S(=O)(=O)c3cccs3)CC2)n1 | 8 | -3 | -2 | -4 | 13 | 13 | · | · | · | · | ·
O=c1c2ccccc2nnn1CSc1ccc2c(c1)OCCO2 | 15 | 63* | 49 | 16 | 26 | 6 | 72* | 70* | 87* | 72* | 71*
COc1ccc(N=Cc2c(O)[nH]c3ccccc23)cc1 | 24 | 68* | 66* | 28 | 11 | 4 | 2 | 83* | 99* | 76* | 18
C[C@H](O)[C@@H]1C(=O)N2CCc3ccc(N4CCN(C)CC4)cc3[C@@H]2C[C@@H]1N(C)C(=O)c1cccnc1 | -7 | · | · | · | -10 | · | · | · | · | · | ·
CCOC(=O)c1ccc(COC(=O)c2ccc(-c3nnc(-c4ccccc4)o3)cc2)o1 | -7 | 3 | 25 | 53* | -161 | · | 24 | 20 | 22 | 59* | 51*
CC(=O)c1ccc(NC(=O)/C(Cl)=C/c2ccccc2)cc1 | 3 | 85* | 45 | 67* | 6 | 36 | 13 | 19 | 23 | 20 | 8
CC1C(=O)N(Cc2cn(CCC3OCCCO3)nn2)CCS(=O)(=O)N1Cc1ccc(-c2ccc(Cl)cc2)cc1 (stereo not given) | 33 | · | · | · | 10 | · | · | · | · | · | ·
C=CCOc1cccc(/C=C/c2nc3ccccc3c(=O)[nH]2)c1 | 57* | 82* | 28 | 37 | -35 | · | -10 | 4 | 12 | 17 | 13
COc1ccccc1C(=O)Nc1nsc(-c2ccccc2)n1 | 27 | 53* | 28 | 61* | 11 | 18 | 54* | 52* | 75* | 66* | 59*
Cc1ccc2oc3nc(C)c(C(=O)O)cc3c(=O)c2c1 | 10 | 92* | 81* | 88* | -494 | 14 | 6 | 44 | 68* | 80* | 56*
COc1ccc(C(=O)Nc2ccccc2C(=O)N2CCCCCC2)cc1 | 19 | -6 | -13 | -6 | 1 | · | · | · | · | · | ·
